Legend:
Test in all cases: DAPPL (digital affinity profiling via proximity ligation, sequencing); 10 mM Tris-HCl pH 7.5, 50 mM NaCl, 1 mM DTT, 4% glycerol, room temperature, 30 min; GST-TFs on glutathione beads, 16-mer random dsDNA library, 0.1% formaldehyde crosslink after washing; high values mean tight binding
Details in all cases: protein: recombinant; tags: N-terminal GST; dsDNA, one strand shown
FLI1 = biological target: T1, FLI1 (Homo sapiens, UniProt Q01543 1-452)
T1 sequence: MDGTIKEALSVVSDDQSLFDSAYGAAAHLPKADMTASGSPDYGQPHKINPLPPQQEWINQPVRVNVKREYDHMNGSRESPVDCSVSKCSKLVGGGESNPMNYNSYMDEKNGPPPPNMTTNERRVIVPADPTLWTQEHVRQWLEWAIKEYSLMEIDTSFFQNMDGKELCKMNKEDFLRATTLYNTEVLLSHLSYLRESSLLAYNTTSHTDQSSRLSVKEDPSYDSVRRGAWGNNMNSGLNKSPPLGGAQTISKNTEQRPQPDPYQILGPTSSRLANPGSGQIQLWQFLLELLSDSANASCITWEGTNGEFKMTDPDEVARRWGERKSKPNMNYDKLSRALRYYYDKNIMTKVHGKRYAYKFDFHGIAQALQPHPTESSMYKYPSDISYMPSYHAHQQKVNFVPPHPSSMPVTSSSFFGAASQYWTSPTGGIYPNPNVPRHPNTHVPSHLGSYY
Procedure, shortened: (§1)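 Human transcription factors were made in yeast as GST fusions, captured on glutathione beads and barcoded with DNA. With a tag-only sample included, the pool was incubated with 200 nmole of a random double-stranded 16-mer DNA library in Tris/NaCl/DTT/glycerol buffer at room temperature for 30 min, then crosslinked with 0.1% formaldehyde after washing, ligated by proximity, amplified and sequenced. For binding signal, each hexamer's read frequency for a factor is divided by its frequency for the tag-only sample.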

GABPA = biological target: T2, GABPA (Homo sapiens, UniProt Q06546 1-454)
T2 sequence: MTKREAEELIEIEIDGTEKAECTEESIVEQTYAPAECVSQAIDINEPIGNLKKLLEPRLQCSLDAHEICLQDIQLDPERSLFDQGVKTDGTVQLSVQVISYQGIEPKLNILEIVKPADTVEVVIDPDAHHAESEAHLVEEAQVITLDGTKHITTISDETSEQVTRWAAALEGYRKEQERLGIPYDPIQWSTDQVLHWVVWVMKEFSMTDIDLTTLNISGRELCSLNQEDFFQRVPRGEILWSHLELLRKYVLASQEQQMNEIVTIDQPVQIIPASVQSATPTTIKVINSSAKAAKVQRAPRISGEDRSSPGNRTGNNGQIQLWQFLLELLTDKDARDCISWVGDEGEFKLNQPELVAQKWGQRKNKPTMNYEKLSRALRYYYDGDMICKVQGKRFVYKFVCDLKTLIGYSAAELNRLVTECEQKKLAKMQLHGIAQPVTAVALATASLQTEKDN
Procedure, shortened: as §1

EHF = biological target: T3, EHF (Homo sapiens, UniProt Q9NZC4 1-300)
T3 sequence: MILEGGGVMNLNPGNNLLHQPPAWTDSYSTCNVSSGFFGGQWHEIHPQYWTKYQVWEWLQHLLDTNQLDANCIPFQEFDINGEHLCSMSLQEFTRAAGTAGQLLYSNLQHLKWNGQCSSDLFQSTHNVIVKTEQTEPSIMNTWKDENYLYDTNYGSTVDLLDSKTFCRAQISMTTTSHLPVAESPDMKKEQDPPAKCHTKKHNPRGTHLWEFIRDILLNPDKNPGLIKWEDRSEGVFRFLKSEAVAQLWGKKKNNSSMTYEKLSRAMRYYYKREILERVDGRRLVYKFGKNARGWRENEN
Procedure, shortened: as §1

ELK3 = biological target: T4, ELK3 (Homo sapiens, UniProt P41970 1-407)
T4 sequence: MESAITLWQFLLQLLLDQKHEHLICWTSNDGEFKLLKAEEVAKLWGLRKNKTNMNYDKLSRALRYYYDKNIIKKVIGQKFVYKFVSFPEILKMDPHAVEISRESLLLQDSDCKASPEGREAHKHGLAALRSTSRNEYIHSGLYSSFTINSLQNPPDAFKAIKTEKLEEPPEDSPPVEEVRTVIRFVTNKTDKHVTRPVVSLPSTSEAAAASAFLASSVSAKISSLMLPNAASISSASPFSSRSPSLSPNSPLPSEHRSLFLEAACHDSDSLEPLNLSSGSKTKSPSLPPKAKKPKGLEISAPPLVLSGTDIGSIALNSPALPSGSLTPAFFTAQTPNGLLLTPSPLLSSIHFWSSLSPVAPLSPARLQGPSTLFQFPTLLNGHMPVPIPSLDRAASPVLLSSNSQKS
Procedure, shortened: as §1

SPIC = biological target: T5, SPIC (Homo sapiens, UniProt Q8N5J4 1-248)
T5 sequence: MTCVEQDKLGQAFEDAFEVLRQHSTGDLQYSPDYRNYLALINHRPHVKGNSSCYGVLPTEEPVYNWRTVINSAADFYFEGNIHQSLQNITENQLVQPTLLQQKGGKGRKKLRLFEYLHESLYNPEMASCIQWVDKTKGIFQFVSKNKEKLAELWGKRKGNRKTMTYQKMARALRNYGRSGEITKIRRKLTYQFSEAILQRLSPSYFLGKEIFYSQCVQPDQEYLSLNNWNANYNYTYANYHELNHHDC
Procedure, shortened: as §1

ETV2 = biological target: T6, ETV2 (Homo sapiens, UniProt O00321 1-342)
T6 sequence: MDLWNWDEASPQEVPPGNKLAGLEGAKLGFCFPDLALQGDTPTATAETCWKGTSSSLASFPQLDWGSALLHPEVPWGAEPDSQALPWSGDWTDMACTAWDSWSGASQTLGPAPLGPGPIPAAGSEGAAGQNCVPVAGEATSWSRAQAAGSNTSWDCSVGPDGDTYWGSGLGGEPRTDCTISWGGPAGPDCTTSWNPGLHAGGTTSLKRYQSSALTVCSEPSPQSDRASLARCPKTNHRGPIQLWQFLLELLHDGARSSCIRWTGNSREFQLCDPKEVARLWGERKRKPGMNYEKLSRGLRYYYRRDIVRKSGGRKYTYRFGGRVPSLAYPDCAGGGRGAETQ
Procedure, shortened: as §1

ETV1 = ETV1 (Homo sapiens, UniProt P50549 1-477)
Procedure, shortened: as §1

ERF = biological target: T7, ERF (Homo sapiens, UniProt P50548 1-548)
T7 sequence: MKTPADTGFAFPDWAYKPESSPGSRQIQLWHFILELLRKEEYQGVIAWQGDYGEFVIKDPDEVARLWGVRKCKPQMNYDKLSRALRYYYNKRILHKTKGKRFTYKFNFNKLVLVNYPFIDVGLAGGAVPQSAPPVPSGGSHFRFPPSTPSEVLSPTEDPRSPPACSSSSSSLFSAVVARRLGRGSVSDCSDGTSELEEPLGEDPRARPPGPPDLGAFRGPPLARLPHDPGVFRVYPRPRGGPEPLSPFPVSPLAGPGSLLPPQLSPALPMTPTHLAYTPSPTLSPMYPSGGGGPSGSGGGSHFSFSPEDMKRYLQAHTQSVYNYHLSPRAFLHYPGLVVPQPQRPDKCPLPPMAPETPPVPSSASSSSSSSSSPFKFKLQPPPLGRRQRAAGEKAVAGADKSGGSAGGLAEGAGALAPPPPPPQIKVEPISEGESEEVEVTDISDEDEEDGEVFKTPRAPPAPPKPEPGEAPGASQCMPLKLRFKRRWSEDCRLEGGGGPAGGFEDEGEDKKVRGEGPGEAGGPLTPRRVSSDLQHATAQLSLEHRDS
Procedure, shortened: as §1

ETS2 = biological target: T8, ETS2 (Homo sapiens, UniProt P15036 1-469)
T8 sequence: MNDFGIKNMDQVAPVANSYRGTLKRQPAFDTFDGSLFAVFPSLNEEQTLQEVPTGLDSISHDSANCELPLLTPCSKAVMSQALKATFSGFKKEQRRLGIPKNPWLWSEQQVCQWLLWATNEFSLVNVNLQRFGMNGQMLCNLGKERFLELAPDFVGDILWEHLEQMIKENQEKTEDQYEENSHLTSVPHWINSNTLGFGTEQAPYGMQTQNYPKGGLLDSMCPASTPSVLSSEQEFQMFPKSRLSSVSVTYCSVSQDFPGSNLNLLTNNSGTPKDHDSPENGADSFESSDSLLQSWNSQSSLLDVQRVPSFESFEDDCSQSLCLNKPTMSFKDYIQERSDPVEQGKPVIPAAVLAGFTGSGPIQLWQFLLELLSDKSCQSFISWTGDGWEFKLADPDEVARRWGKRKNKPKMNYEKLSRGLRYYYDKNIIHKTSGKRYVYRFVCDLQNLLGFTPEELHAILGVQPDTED
Procedure, shortened: as §1

ELF1 = ELF1 (Homo sapiens, UniProt P32519 1-619)
Procedure, shortened: as §1

ELF4 = ELF4 (Homo sapiens, UniProt Q99607 1-663)
Procedure, shortened: as §1

ELF3 = biological target: T9, ELF3 (Homo sapiens, UniProt P78545 1-371)
T9 sequence: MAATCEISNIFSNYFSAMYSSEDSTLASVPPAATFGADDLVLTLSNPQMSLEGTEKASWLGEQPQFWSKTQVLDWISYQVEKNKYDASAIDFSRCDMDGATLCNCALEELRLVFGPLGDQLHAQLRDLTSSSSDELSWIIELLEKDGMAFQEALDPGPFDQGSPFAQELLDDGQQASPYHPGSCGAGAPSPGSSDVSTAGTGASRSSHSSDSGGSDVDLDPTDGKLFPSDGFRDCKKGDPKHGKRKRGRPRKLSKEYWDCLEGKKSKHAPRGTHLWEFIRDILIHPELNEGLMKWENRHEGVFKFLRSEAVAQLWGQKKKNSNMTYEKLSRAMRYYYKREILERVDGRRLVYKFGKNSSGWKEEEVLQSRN
Procedure, shortened: as §1

ETV7 = biological target: T10, ETV7 (Homo sapiens, UniProt Q9Y603 1-341)
T10 sequence: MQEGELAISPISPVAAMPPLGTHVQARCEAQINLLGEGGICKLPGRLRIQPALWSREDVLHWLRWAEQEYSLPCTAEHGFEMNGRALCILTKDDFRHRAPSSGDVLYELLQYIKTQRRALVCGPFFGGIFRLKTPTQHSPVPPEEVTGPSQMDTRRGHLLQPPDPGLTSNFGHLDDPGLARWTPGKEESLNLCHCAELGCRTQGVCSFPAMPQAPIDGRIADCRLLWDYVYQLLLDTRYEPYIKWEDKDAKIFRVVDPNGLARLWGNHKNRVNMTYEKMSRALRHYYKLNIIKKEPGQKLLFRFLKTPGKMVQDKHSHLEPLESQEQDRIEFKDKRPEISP
Procedure, shortened: as §1

ETV3 = biological target: T11, ETV3 (Homo sapiens, UniProt P41162-2 1-143)
T11 sequence: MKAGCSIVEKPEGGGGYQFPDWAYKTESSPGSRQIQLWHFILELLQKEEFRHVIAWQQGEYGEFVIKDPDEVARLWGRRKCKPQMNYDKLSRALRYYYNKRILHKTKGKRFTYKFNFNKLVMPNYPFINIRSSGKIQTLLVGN
Procedure, shortened: as §1

ETV1, sequence (P50549 whole entry): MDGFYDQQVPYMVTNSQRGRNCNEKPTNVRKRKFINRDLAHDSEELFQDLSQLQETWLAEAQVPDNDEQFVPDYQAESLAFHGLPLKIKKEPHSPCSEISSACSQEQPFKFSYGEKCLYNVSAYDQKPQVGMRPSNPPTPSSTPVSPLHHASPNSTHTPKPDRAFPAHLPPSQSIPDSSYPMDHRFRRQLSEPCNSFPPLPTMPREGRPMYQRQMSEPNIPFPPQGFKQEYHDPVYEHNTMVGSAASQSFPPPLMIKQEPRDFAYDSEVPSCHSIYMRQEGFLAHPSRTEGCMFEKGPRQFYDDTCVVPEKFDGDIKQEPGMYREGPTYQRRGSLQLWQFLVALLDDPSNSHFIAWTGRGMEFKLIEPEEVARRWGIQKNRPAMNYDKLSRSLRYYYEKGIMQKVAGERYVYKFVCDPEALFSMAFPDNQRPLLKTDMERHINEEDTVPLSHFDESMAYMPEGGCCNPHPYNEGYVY
ELF1, sequence (P32519 whole entry): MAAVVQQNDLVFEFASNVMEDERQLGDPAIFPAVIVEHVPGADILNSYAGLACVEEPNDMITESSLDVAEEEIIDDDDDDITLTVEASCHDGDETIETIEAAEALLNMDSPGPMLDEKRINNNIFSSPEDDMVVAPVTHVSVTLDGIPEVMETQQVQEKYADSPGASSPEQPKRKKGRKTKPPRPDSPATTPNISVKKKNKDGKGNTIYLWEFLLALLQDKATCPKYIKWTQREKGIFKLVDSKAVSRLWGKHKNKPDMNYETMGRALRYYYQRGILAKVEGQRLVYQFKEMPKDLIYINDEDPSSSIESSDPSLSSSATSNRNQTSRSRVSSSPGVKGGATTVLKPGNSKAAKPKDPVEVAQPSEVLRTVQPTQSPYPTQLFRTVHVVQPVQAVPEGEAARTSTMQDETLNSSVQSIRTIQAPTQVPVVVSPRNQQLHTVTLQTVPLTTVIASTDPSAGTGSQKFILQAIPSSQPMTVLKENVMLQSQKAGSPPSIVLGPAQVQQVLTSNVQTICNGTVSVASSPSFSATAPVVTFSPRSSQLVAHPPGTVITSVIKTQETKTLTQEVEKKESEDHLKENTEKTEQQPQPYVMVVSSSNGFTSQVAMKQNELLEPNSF
ELF4, sequence (Q99607 whole entry): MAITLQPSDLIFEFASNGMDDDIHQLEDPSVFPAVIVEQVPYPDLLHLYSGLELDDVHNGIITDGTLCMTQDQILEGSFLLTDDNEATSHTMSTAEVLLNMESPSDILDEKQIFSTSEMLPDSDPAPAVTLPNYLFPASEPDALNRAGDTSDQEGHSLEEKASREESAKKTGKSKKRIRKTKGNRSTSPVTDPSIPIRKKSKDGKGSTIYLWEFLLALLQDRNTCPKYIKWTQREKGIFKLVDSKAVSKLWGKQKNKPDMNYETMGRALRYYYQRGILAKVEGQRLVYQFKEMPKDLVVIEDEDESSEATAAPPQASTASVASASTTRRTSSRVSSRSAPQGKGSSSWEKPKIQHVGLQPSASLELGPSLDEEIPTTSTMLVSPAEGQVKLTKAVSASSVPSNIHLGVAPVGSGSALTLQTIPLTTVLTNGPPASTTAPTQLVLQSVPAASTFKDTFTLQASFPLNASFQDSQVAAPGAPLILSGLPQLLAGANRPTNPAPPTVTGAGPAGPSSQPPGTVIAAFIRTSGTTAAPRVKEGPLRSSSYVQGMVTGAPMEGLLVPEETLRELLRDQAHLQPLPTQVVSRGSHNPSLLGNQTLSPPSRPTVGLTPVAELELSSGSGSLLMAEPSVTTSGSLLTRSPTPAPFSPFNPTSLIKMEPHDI

Sequence | binding signal (FLI1) | binding signal (GABPA) | binding signal (EHF) | binding signal (ELK3) | binding signal (SPIC) | binding signal (ETV2) | binding signal (ETV1) | binding signal (ERF) | binding signal (ETS2) | binding signal (ELF1) | binding signal (ELF4) | binding signal (ELF3) | binding signal (ETV7) | binding signal (ETV3)
GTCGAC | 1.04 fold enrichment (6-mer frequency, TF over GST control) | 1.02 fold enrichment (6-mer frequency, TF over GST control) | 1.01 fold enrichment (6-mer frequency, TF over GST control) | 1.06 fold enrichment (6-mer frequency, TF over GST control) | 1.07 fold enrichment (6-mer frequency, TF over GST control) | 1.02 fold enrichment (6-mer frequency, TF over GST control) | 1 fold enrichment (6-mer frequency, TF over GST control) | 1.07 fold enrichment (6-mer frequency, TF over GST control) | 1.04 fold enrichment (6-mer frequency, TF over GST control) |  |  |  |  | 
ACTCGG | 1.07 fold enrichment (6-mer frequency, TF over GST control) |  | 1.04 fold enrichment (6-mer frequency, TF over GST control) | 1.06 fold enrichment (6-mer frequency, TF over GST control) | 1.08 fold enrichment (6-mer frequency, TF over GST control) | 1.03 fold enrichment (6-mer frequency, TF over GST control) | 1.03 fold enrichment (6-mer frequency, TF over GST control) | 1.04 fold enrichment (6-mer frequency, TF over GST control) |  | 1.07 fold enrichment (6-mer frequency, TF over GST control) | 1.02 fold enrichment (6-mer frequency, TF over GST control) | 1.03 fold enrichment (6-mer frequency, TF over GST control) | 1.06 fold enrichment (6-mer frequency, TF over GST control) | 1.04 fold enrichment (6-mer frequency, TF over GST control)

From article PMC7862700, “An all-to-all approach to the identification of sequence-specific readers for epigenetic DNA modifications on cytosine”
